Results filed as inconclusive are left out. Active and inactive are the calls of the source. Calls come from the whole dose curve.

One assay in a line: qHTS Assay for Lipid Storage Modulators (AID 1519). For activity change, negative = inhibition: % is set by controls: 0 for no effect and ±100 for the full control effect. Particulars: Drosophila S3 cells, BODIPY lipid droplet/cell ratio, laser cytometry; at 57.5 µM (top of the series); cells loaded with oleic acid. The procedure, abridged:
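Cells seeded at 5,000 per well were treated with compounds over a concentration series and loaded with oleic acid (400 uM, as added). Lipid droplet fluorescence (488 nm excitation, 500-530 nm channel) was read by laser-scanning cytometry and normalized to 20 uM Triacsin C.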
With `FC(F)(F)c1ccccc1-c1ccc2ncnc(NC3CCNCC3)c2c1`, the activity change, negative = inhibition was -0.848% (inactive).
The same measure, in the same setting: for `Cc1cc2ccc(=O)oc2cc1OC[C@@H](O)C(C)(C)O` the value was 5.47% (inactive); for `Nc1ncnc2c1nc(Br)n2[C@H]1O[C@H]2COP(=O)(O)O[C@H]2[C@@H]1O`, -1.26% (inactive).
As for `CC/C=C\C[C@H]1C(=O)CC[C@@H]1CC(=O)O`, the activity change, negative = inhibition is -2.79% (inactive).
As for `COc1cccc(-c2nc(NCCc3c[nH]c4ccc(OC)cc34)c3ccccc3n2)c1`, the activity change, negative = inhibition was 5.14% (inactive).
On the same count and under the same terms, the figure for `CC1=C(CCC(=O)O)c2cc3nc(cc4[nH]c(cc5[nH]c(cc1n2)c(C)c5C(C)O)c(C)c4C(C)O)C(C)=C3CCC(=O)O` (stereo not given) is 3.12% (inactive); for `C[C@@](N)(C(=O)O)c1cccc(CC(=O)O)c1` it is 1.75% (inactive); for `NCCC(=O)N[C@@H](Cc1cnc[nH]1)C(=O)O` it is -2.81% (inactive).
Regarding `C/C(=C\CNc1ncnc2nc[nH]c12)CO`, the activity change, negative = inhibition is -1.3% (inactive).
As for `COc1cc2ccc(=O)oc2c(O)c1O`, the activity change, negative = inhibition is -4.51% (inactive).
The same measure, in the same setting: the figure for `O=c1cc(-c2cccc(O)c2)oc2cc(O)ccc12` is 8.05% (inactive).
Still for that read-out and setting: for `CN1[C@H](CC(=O)c2ccccc2)CCC[C@H]1C[C@@H](O)c1ccccc1` the value was -2.41% (inactive); for `Cc1ccnc(N)c1`, -1.11% (inactive).

Still in this assay, the particulars now being: Drosophila S3 cells, BODIPY lipid droplet/cell ratio, laser cytometry; measured here: cell count channel max response; cells loaded with oleic acid.
Turning to `CCO[C@H]1O[C@@H]([C@H](COCc2ccccc2)OCc2ccccc2)[C@@H](OCc2ccccc2)[C@H]1O`, the max response is -8.63%.
Same read-out and setting: for `FC(F)(F)c1ccccc1-c1ccc2ncnc(NC3CCNCC3)c2c1` the value was 8.99%; for `Cc1cc2ccc(=O)oc2cc1OC[C@@H](O)C(C)(C)O`, 13%; for `C1CCC(C(C[C@@H]2CCCCN2)C2CCCCC2)CC1`, -11.9%.
In the case of `Nc1ncnc2c1nc(Br)n2[C@H]1O[C@H]2COP(=O)(O)O[C@H]2[C@@H]1O`, the max response was 2.68%.
Still for that read-out and setting: for `COc1cc(N[C@@H](C)CCCN)c2ncccc2c1` the value was -0.938%; for `CC(C)(C)NC(=O)[C@@H]1C[C@H]2CCCC[C@@H]2CN1C[C@H](O)[C@H](Cc1ccccc1)NC(=O)[C@@H](CC(N)=O)NC(=O)c1ccc2ccccc2n1`, 1.41%.
On the same count and under the same terms, for `COC(=O)C1=C(C)NC(C)=C(C(=O)OCCN(C)Cc2ccccc2)[C@H]1c1cccc([N+](=O)[O-])c1` the value was -15.5%; for `CC/C=C\C[C@H]1C(=O)CC[C@@H]1CC(=O)O`, -8.93%.
The same measure, in the same setting: the figure for `COc1cccc(-c2nc(NCCc3c[nH]c4ccc(OC)cc34)c3ccccc3n2)c1` is -17.7%; for `C[C@@H](CN1c2ccccc2Sc2ccccc21)N(C)C` it is -10.2%; for `C[C@@H](Cc1cccc(C(F)(F)F)c1)NCCOC(=O)c1ccccc1` it is -19.2%.
On to `C=Cc1c(C)c2cc3nc(cc4[nH]c(cc5nc(cc1[nH]2)C(C)=C5CCC(=O)O)c(CCC(=O)OC)c4C)[C@@]1(C)C3=CC=C(C(=O)OC)[C@H]1C(=O)OC` (tested in a mixture with another compound), for which the max response amounted to 3.74%.
Still for that read-out and setting: for `O=C(OC[C@@H](O)CO)c1ccccc1Nc1ccnc2cc(Cl)ccc12` the value was 9.55%; for `C=C(C)[C@H]1CC[C@]2(C(=O)O)CC[C@]3(C)[C@@H](CC[C@H]4[C@@]5(C)CC[C@@H](O)C(C)(C)[C@@H]5CC[C@@]43C)[C@H]12`, -3%; for `Nc1ncnc2c1ncn2[C@@H]1O[C@H](COP(=O)(O)O)[C@@H](O)[C@@H]1O`, -10.2%.
Still for that read-out and setting: for `CC1=C(CCC(=O)O)c2cc3nc(cc4[nH]c(cc5[nH]c(cc1n2)c(C)c5C(C)O)c(C)c4C(C)O)C(C)=C3CCC(=O)O` (stereo not given) the value was 12.6%; for `CO[C@]1(NC(=O)[C@H](C(=O)O)c2ccc(O)cc2)C(=O)N2C(C(=O)O)=C(CSc3nnnn3C)CO[C@H]21`, -7.15%; for `COc1ccc2c(c1)N(C[C@@H](C)CN(C)C)c1ccccc1S2`, -9.35%.
The same measure, in the same setting: for `CCN(CC)CCOC(=O)[C@@H](c1ccccc1)C1CCCCC1` the value was -11.7%; for `O[C@@](CCN1CCCCC1)(c1ccccc1)[C@@H]1C[C@H]2C=C[C@@H]1C2`, -4.18%; for `O=C1C=CC(=O)c2c1ccc1c2ccc2ccccc21`, -0.715%.
With `C[C@@](N)(C(=O)O)c1cccc(CC(=O)O)c1`, the max response is 1.61%.
Consider `NCCC(=O)N[C@@H](Cc1cnc[nH]1)C(=O)O`, for which the max response was -6.32%.
The same measure, in the same setting: for `C/C(=C\CNc1ncnc2nc[nH]c12)CO` the value was 4.12%; for `CCC(=O)[C@@]1(C)[C@H](C)C[C@@H]2[C@@H]3CCC4=CC(=O)C=C[C@@]4(C)[C@H]3[C@H](O)C[C@]21C`, -14.6%; for `Nc1ncn([C@H]2O[C@@H](CO)[C@@H](O)[C@@H]2O)c(=O)n1`, -3.14%.

Source of the values: PubChem BioAssay (NCATS).
